GSTO1 counter: counter-screen for RBBP9 inhibitors: inhibitors of human GSTO1; P78417; recombinant GSTO1, activity-based probe fluorescence polarization; inhibition, % at 5.96 µM; hit rate 1.1% among 300,000; AID 1974;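 active means inhibition above the campaign mean inhibition plus 3 SD, cut at about 35% in these data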;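 further: 0% = GSTO1-1 with DMSO and 100% = wells lacking GSTO1-1 enzyme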
Target sequence (P78417 whole entry, looked up): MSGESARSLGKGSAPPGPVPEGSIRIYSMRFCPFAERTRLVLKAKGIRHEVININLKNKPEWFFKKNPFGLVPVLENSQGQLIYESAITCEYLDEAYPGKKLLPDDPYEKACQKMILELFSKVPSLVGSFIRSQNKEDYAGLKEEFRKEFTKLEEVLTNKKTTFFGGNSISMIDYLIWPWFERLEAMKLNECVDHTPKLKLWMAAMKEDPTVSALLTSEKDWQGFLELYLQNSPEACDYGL
LYPLA1 counter: blocks human lysophospholipase 1, a PME1 counter-screen | O75608 | recombinant LYPLA1, FP-Rh probe fluorescence polarization | inhibition, % at 5.9 µM | hit rate 0.16% among 320,000 | AID 2174;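 active means inhibition above the mean of all tested compounds plus 3 SD, set per campaign, cut at about 14% in these data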;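 further: inhibitors block serine hydrolase probe labeling of LYPLA1 so polarization falls; 0% = enzyme with DMSO and 100% = wells lacking LYPLA1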
Fam108B inh: Fam108B inhibition, counter-screen for RBBP9 inhibitors. recombinant Fam108B, FP-Rh probe fluorescence polarization. inhibition, % at 9.51 µM. hit rate 0.33% among 300,000. AID 1947;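 active means inhibition above the screen mean inhibition plus 3 SD, computed separately per campaign, cut at about 18% in these data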;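 further: inhibitors lower polarization as less probe binds the enzyme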
LYPLA2 counter: LYPLA2 (human) inhibition in PME1 counter-screen; O95372; recombinant LYPLA2, FP-Rh probe fluorescence polarization; inhibition, % at 5.9 µM; hit rate 0.38% among 320,000; AID 2177;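 active means inhibition above the screen-wide mean plus 3 SD, limit set per campaign, cut at about 26% in these data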;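 further: 0% = LYPLA2 with DMSO and 100% = wells lacking LYPLA2 enzyme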
Target sequence (O95372 whole entry, looked up): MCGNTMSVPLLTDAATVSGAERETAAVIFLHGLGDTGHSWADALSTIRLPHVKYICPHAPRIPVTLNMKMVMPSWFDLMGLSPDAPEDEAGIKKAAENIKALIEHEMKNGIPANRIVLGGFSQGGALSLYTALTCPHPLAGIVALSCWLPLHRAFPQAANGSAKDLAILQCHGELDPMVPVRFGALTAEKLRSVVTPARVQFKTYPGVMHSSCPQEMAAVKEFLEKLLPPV
PREPL inh: inhibitors of human prolyl oligopeptidase-like enzyme PREPL | inhibition, % at 5.96 µM | hit rate 0.68% among 320,000 | recombinant PREPL, fluorescence polarization activity-based probe | AID 2751; in the data active means inhibition above about 43%;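 further: 0% = enzyme with DMSO and 100% = wells lacking enzyme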
PME-1 inh: blocks human protein phosphatase methylesterase 1; Q9Y570; recombinant PME-1, FP-Rh probe fluorescence polarization; inhibition, % at 5.9 µM; hit rate 0.53% among 320,000; AID 2130;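 active means inhibition above the campaign mean of all compounds plus 3 SD, cut at about 26% in these data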;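 further: competitive labeling of PME-1 active site by serine hydrolase directed probe; 0% = PME-1 with DMSO and 100% = wells lacking PME-1 enzyme; inhibitors block probe labeling so polarization falls and inhibition rises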
Active calls of the source: *; / = no result shown. Sampled rows, rich in hits. Any-hit rate of the full collection: about 2%.

SMILES | GSTO1 counter | LYPLA1 counter | Fam108B inh | LYPLA2 counter | PREPL inh | PME-1 inh
COc1cccc(CNc2ccccc2O)c1OCc1ccccc1F | 36* | -6 | 9 | -4 | 5 | 2
ClCc1nnc(-c2ccccc2)o1 | 102* | 0 | 3 | 0 | -1 | -1
Cc1ccc(S(=O)(=O)Nc2ccc(Br)cc2C(NCC(=O)O)c2ccccc2)cc1 (centres undefined) | 0 | -1 | -2 | 0 | 13 | 4
COc1cccc(N=Nc2c(=O)[nH]n3c(=O)c4c([nH]c23)CCC4)c1 | 10 | 3 | 5 | -3 | 4 | 36*
Cc1oc(-c2ccc(Cl)cc2)nc1CS(=O)CC(=O)NCCCN(C)C1CCCCC1 (centres undefined) | -1 | 4 | 2 | 12 | 57* | 3
Oc1ccc(/C=N/Nc2cc(N3CCOCC3)nc(N3CCOCC3)n2)cc1O | 54* | -1 | 6 | -9 | 10 | -6
CCOc1cc(-c2cc(-c3ccc(N)cc3)nc(N)c2C#N)ccc1O | -22 | 2 | 14 | -6 | 24 | 41*
Cc1ccc(NS(=O)(=O)c2ccc3c(c2)C(=O)c2ccccc2C3=O)c(C)c1 | 10 | -6 | 9 | 4 | -6 | 32*
O=C(/C=C/c1cccs1)Nc1ccc(Br)cn1 | -7 | -3 | 1 | 1 | 1 | 5
Cc1ccc2c(CN3CCC(C(N)=O)CC3)cc(=O)oc2c1C | 5 | 1 | -4 | 2 | 23 | -2
CC1=NN(c2cccc([N+](=O)[O-])c2)C(=O)C1 | 24 | -2 | 0 | 5 | 2 | -1
Cc1ccc(SCc2nc3ccccc3n2CC(=O)Nc2ccccc2)cc1 | 3 | -4 | 3 | -8 | 53* | 0
Cc1ccccc1/C=C1\SC(=S)N(/N=C/c2cc([N+](=O)[O-])ccc2O)C1=O | 35* | 4 | 3 | 5 | 18 | 9
COc1ccc(NC(=O)C2CCN(S(=O)(=O)c3c(C)noc3/C=C/N(C)C)CC2)cc1 | -4 | -2 | -3 | 6 | 6 | 13
CCn1c(C)c(C)c2cc(C(=O)NC3CCCCCC3)ccc21 | 2 | -8 | 1 | -1 | 1 | -4
COc1ccccc1C(=O)NNC(=O)c1ccc(NC(=O)CC(C)C)cc1 | 14 | 2 | -1 | 3 | -4 | 2
Cc1cc(NC(=O)C(C)SCC(=O)NCc2ccc(F)cc2)no1 (centres undefined) | / | 2 | / | 3 | 14 | -5
CCCCn1c(CN2CCN(c3cccc(Cl)c3)CC2)nc2c1c(=O)[nH]c(=O)n2C | 5 | -1 | -2 | 2 | 26 | 7
COc1ccc(/C=C/C(=O)N2CCN(c3ccccn3)CC2)c2ccccc12 | 4 | -2 | 6 | -3 | 14 | -1
CCCCC1=CC2=CC(=O)C(C)(OC(=O)c3ccc(Cl)nc3)C(=O)C2=CO1 (centres undefined) | 26 | 20* | 7 | 20 | 14 | 23
COc1cccc(-c2nc(NC3CCCC3)c3ccccc3n2)c1O | 5 | -5 | 15 | 0 | 22 | 27*
COc1ccc(-c2nn(C)c3sc(C(=O)NCc4ccco4)cc23)cc1OC | -1 | -34 | -33 | -83 | 13 | -53
COc1cccc(CN2CCNC(=O)C2CC(=O)NCC(C)(C)N2CCOCC2)c1OC (centres undefined) | -3 | 2 | 5 | 1 | 9 | 5
O=C1CSC(=S)N1/N=C/c1ccc(O)c(O)c1O | 67* | -9 | 14 | -10 | 19 | -8
CCOc1ccc(N(C)S(=O)(=O)c2ccc(C)c(C(=O)N3CCN(Cc4ccc5c(c4)OCO5)CC3)c2)cc1 | / | / | / | / | 27 | /
O=C(NCc1cccc2[nH]ccc12)C1CCC(=O)N(CCc2ccccc2)C1 (centres undefined) | -6 | 0 | -2 | 1 | 20 | -4
COC(=O)CCC(=O)OC1(C)C(=O)C2=CN(c3ccc(OC)cc3)C(c3ccc(OC)cc3)=CC2=C(Br)C1=O (centres undefined) | 36* | 0 | 5 | -2 | 37 | 8
COCCn1cnc2c1c(=O)n(CC(=O)OCC#N)c(=O)n2Cc1ccccc1 | -1 | -2 | 0 | 2 | 4 | -1

Assay outcomes as filed in PubChem BioAssay.
